We go through 16 compounds from PubChem BioAssay (Tox21).

Each structure is given as a SMILES string. Records with an inconclusive call do not appear. Active and inactive are the calls of the source. Unless noted, calls come from the whole dose curve; as a rule, active = well fitted curve in the direction sought with a large enough effect in the repeat runs; inconclusive = weak or mixed curves; inactive = no such curve, though single readings can be large; an effect the other way counts as inactive or inconclusive.

The nature of assay [1]: qHTS assay to identify small molecule antagonists of the estrogen related receptor (ERR) signaling pathway from Tox21 library - cell viability counter screen (AID 1224834). Note: nearly all actives have a fitted effect of over 30% in size. Note: potency is the fitted concentration of half-maximal effect. The gist of the method:
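Seeded ERR cells were rested 6 h at 37 C/5% CO2 before compounds, positive and negative controls or DMSO were added. Incubation continued for 17.5 h, and viability was then quantified by CellTiter-Fluor fluorescence.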
For orientation: In qHTS, concentration-response curves come from the screen itself.

The target of assay [2] is Luciferin 4-monooxygenase (Photinus pyralis) (UniProt P08659). Description: qHTS assay to identify small molecule inhibitors of firefly luciferase (AID 1224835). Note: series mostly up to about 120 µM; nearly all actives have a fitted effect of over 25% in size. The method in brief:
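Quantitative HTS format; KM concentrations of both substrates. Purified P. pyralis FLuc activity quantified from luminescence images.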

Assay [3] is described as follows: qHTS assay to identify small molecule agonists of the constitutive androstane receptor (CAR) signaling pathway - cell viability counter screen (AID 1224836). Note: nearly all actives have a fitted effect of over 45% in size. Note: potency is the fitted concentration of half-maximal effect. The method in brief:
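23 h treatment, 37 C, 5% CO2. Cell line: HepG2 stably expressing hCAR with a CYP2B6-2.2kb construct. Co-treatment: PK11195, 0.75 uM final. Read-out: CellTiter-Fluor fluorescence intensity.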

The nature of assay [4]: qHTS assay to identify small molecule antagonists of the constitutive androstane receptor (CAR) signaling pathway - cell viability counter screen (AID 1224837). Note: nearly all actives have a fitted effect of over 45% in size. Note: potency is the fitted concentration of half-maximal effect. The gist of the method: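 To flag cytotoxic false antagonists, HepG2 hCAR/CYP2B6-2.2kb cells were treated 23 hr with 15-concentration compound series and 50 nM CITCO at 37 C/5% CO2; CellTiter-Fluor fluorescence was the measured end point.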

A short description of assay [5]: qHTS RealTime-Glo MT Cell Viability Assay in HepG2 cells - 24 hour (AID 1224867). Note: nearly all actives have a fitted effect of over 50% in size. The gist of the method:
(§1)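 HepG2 cells (600/well) were dispensed with RealTime-Glo reagents, incubated 5 h at 37 °C, then treated with compounds in DMSO for up to 40 h. Nonlytic NanoLuc luminescence reflecting viable cells was read at each stated time point.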

Assay [6] can be described thus: qHTS RealTime-Glo MT Cell Viability Assay in HepG2 cells - 16 hour (AID 1224885). Note: nearly all actives have a fitted effect of over 50% in size. The gist of the method: as §1
A short description of assay [7]: qHTS assay to identify small molecule agonists of the sonic hedgehog signaling (Shh) pathway - cell viability counter screen (AID 1259366). Note: nearly all actives have a fitted effect of over 50% in size. Note: potency is the fitted concentration of half-maximal effect. The method in brief: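 In quantitative high-throughput format, 3T3 Gli1-Luc cells were exposed to compounds for 24hr and multiplexed for viability using CellTiter-Fluor, incubated 1hr at 37C before the fluorescence read.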
The nature of assay [8]: qHTS assay to identify small molecule antagonists of the sonic hedgehog signaling (Shh) pathway - cell viability counter screen (AID 1259367). Note: nearly all actives have a fitted effect of over 55% in size. Note: potency is the fitted concentration of half-maximal effect. The method in brief: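 Conditioned medium drove Shh signaling in 3T3 Gli1-Luc cells exposed to compounds at 37C and 5% CO2. Viability was determined from CellTiter-Fluor fluorescence, with reagent incubated 1 hr after 23 hr of treatment.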

Assay [9] deals with Estrogen receptor (Homo sapiens) (UniProt P03372). Description: qHTS assay to identify small molecule agonists of the estrogen receptor alpha (ER-alpha) signaling pathway in the presence of an antagonist (AID 1259383; calls by dose curve; note: top concentration of the series differs between compounds; nearly all actives have a fitted effect of over 15% in size). The method in brief:
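Quantitative HTS confirmation: compounds titrated at 15 concentrations onto estrogen-deprived VM7Luc4E2 cells carrying a four-ERE luciferase construct, with ICI-182,780 present at 10.0nM final. Signal is luminescence after 22hr exposure.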

A short description of assay [10]: qHTS assay to identify small molecule agonists of the estrogen receptor alpha (ER-alpha) signaling pathway in the presence of an antagonist - cell viability counter screen (AID 1259386).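 Note: cells exposed to compounds for 22 h at 37 °C before the viability read; nearly all actives have a fitted effect of over 30% in size.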 Note: potency is the fitted concentration of half-maximal effect. The gist of the method: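 The test measures whether compounds kill ER-alpha reporter cells (VM7Luc4E2) under antagonist co-treatment (ICI-182,780, 10.0nM). Fluorescence from CellTiter-Fluor is read after a 22hr exposure.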

Assay [11] can be described thus: qHTS assay to identify small molecule antagonists of the TGF-beta/Smad signaling pathway - cell viability counter screen (AID 1346824). Note: nearly all actives have a fitted effect of over 50% in size. Note: potency is the fitted concentration of half-maximal effect. The method in brief: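 SBE-bla HEK 293T cells were plated overnight at 37 C, then given compounds in DMSO plus TGF-beta1 (added as 0.25 ng/mL solution) for 5 hr. After the bla read, CellTiter-Glo was added to the same wells and luminescence read after 30 min at room temperature.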

Assay [12] can be described thus: qHTS assay to identify small molecule agonists of the TGF-beta/Smad signaling pathway - cell viability counter screen (AID 1346829). Note: top concentration of the series differs between compounds; nearly all actives have a fitted effect of over 45% in size. The method in brief:
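SBE-bla HEK 293T cells plated overnight, compound exposure 5 hr at 37 C. Viability read in the same wells by CellTiter-Glo luminescence after 30 min at room temperature, following the beta-lactamase read.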

In assay [13] the target is Nuclear receptor subfamily 1 group I member 2 (Homo sapiens) (UniProt O75469). In words: Human pregnane X receptor (PXR) small molecule agonists, qHTS assay (AID 1346982). Note: potency is the fitted concentration of half-maximal effect; nearly all actives have a fitted effect of over 35% in size. The method in brief:
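Stable HepG2 line reporting PXR-mediated CYP3A4 expression via luciferase. Treatment: 24 hr with compounds in DMSO at 37 C. Detection: ONE-Glo luminescence.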

Assay [14] addresses Cytochrome P450 2C19 (Homo sapiens) (UniProt P33261). Description: Cytochrome P450 Family 2 Subfamily C Member 19 (CYP2C19) small molecule antagonists: luciferase reporter qHTS assay (AID 1671197). Note: nearly all actives have a fitted effect of over 65% in size. Note: potency is the fitted concentration of half-maximal effect. The gist of the method:
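P450-Glo CYP2C19 system: enzyme-substrate mix with compound 10 min at room temperature, then NADPH regeneration solution, 1 h at 37C. Proluciferin-to-luciferin conversion detected by luminescence after 20 min with detection reagent; ketoconazole as positive control.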
Background: Reporter assays use an easily measured gene product as a stand-in for the process of interest.

For assay [15], the target named is Cytochrome P450 2C9 (Homo sapiens) (UniProt P11712). In words: Cytochrome P450 Family 2 Subfamily C Member 9 (CYP2C9) small molecule antagonists: luciferase reporter qHTS assay (AID 1671198). The gist of the method:
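CYP2C9 activity was measured with a P450-Glo proluciferin substrate. Enzyme–substrate mix was held with compound for 10 min at room temperature, then NADPH regeneration solution was added for 1 h at 37C. Luciferin product was read as luminescence.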

Assay [16] is described as follows: qHTS RealTime-Glo MT Cell Viability Assay in HEK293 cells - 32 hour (AID 1224868). The method in brief: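 HEK293 cells seeded with NanoLuc/prosubstrate reagent, rested 5 h at 37 C, then dosed and kept at 37 C up to 40 h. Nonlytic real-time luminescence from viable cells read at 0, 8, 16, 24, 32 and 40 h.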
Assay [17] is described as follows: A CellTox Green Cytotoxicity Assay to monitor cytotoxicity in HepG2 cells - 24 hour (AID 1224878). Note: nearly all actives have a fitted effect of over 45% in size. Note: potency is the fitted concentration of half-maximal effect. The method in brief: (§2)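 Measurements at 0, 8, 16, 24, 32 and 40 h of treatment captured CellTox Green fluorescence in HepG2 cells that had been co-plated with reagent and preincubated 5 h at 37 C/5% CO2.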
The nature of assay [18]: A CellTox Green Cytotoxicity Assay to monitor cytotoxicity in HepG2 cells - 40 hour (AID 1224879). Note: nearly all actives have a fitted effect of over 40% in size. Note: potency is the fitted concentration of half-maximal effect. The method in brief:
as §2

The nature of assay [19]: A CellTox Green Cytotoxicity Assay to monitor cytotoxicity in HEK293 cells - 8 hour (AID 1224884). Note: nearly all actives have a fitted effect of over 35% in size. The gist of the method: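 Tox21 screen in HEK293: membrane-impermeant cyanine dye fluoresces on binding dead-cell DNA; compound pinned 5 h post-seeding, plates held at 37 C, signal read repeatedly through 40 h.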
Assay [20] has as its target Retinoic acid receptor RXR-alpha (Homo sapiens) (UniProt P19793). Description: qHTS assay to identify small molecule agonists of the RXR signaling pathway (AID 1159527; calls by dose curve; note: nearly all actives have a fitted effect of over 35% in size; note: potency is the fitted concentration of half-maximal effect). The method in brief:
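Using 9-cis retinoic acid as the reference agonist, chemicals were tested in HEK 293T cells […] for 16 hr; substrate loading lasted 2 hr at room temperature.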

Nuclear receptor subfamily 1 group I member 2 (Homo sapiens), sequence (O75469 whole entry, looked up): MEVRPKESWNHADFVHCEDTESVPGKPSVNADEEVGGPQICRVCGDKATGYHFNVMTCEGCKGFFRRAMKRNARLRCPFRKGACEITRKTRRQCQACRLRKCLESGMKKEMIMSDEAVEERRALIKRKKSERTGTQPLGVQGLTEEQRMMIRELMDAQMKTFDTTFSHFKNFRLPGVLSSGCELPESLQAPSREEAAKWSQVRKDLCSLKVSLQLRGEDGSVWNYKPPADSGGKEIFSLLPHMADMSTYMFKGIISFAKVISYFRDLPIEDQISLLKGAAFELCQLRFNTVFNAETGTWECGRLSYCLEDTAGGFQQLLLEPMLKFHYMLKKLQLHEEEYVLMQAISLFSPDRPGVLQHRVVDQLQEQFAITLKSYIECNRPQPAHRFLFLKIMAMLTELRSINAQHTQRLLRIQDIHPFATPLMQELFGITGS
Cytochrome P450 2C9 (Homo sapiens), sequence (P11712 whole entry, looked up): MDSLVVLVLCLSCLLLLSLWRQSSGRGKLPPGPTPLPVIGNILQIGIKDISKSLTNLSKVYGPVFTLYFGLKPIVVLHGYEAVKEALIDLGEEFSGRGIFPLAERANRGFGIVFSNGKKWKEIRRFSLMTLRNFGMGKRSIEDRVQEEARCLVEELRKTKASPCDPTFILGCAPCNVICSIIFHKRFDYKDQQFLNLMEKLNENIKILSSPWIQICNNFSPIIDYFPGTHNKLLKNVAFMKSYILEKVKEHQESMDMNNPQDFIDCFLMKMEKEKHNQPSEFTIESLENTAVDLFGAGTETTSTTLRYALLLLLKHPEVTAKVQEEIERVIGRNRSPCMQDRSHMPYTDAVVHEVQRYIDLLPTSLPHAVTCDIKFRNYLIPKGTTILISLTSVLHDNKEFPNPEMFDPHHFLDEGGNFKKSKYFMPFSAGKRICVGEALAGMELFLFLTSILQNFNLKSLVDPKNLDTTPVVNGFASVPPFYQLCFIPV
Cytochrome P450 2C19 (Homo sapiens), sequence (P33261 whole entry, looked up): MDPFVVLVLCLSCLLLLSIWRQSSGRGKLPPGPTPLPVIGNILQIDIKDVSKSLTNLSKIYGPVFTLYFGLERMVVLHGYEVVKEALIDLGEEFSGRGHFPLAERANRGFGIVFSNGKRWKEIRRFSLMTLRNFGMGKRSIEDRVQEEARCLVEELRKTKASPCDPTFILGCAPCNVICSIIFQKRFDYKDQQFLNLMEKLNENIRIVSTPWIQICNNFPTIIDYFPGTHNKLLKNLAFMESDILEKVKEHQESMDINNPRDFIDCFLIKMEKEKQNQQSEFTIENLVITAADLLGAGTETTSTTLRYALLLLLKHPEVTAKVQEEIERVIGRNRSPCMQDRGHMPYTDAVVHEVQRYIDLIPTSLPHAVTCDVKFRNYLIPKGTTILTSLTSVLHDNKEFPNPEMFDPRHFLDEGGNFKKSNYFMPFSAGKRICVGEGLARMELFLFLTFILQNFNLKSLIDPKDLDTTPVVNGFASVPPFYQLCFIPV
Retinoic acid receptor RXR-alpha (Homo sapiens), sequence (P19793 whole entry, looked up): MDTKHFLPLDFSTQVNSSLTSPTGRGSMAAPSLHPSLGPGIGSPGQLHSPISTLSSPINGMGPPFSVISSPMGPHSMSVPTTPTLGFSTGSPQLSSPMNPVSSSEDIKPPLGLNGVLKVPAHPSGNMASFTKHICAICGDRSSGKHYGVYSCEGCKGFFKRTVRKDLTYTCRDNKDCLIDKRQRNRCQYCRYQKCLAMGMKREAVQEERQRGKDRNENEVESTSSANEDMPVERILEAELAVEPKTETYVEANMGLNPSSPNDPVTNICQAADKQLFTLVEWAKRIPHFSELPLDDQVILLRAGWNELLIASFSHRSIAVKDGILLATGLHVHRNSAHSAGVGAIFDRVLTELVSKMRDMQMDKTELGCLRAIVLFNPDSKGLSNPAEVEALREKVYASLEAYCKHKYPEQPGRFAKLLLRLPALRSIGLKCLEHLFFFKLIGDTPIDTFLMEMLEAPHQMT
Luciferin 4-monooxygenase (Photinus pyralis), sequence (P08659 whole entry, looked up): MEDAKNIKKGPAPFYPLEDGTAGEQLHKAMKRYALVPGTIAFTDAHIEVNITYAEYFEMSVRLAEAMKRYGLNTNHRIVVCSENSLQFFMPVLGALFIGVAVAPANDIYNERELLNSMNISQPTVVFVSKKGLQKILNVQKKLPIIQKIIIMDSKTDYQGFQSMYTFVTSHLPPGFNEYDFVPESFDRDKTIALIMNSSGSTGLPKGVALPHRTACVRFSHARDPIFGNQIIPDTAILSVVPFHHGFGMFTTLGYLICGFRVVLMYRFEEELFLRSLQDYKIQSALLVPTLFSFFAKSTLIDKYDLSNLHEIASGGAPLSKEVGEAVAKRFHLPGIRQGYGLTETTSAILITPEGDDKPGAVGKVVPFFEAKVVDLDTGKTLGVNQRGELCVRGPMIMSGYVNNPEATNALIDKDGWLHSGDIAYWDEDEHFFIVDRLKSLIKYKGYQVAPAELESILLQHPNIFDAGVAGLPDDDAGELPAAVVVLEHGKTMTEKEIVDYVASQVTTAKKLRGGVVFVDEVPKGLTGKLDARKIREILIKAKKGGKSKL
Estrogen receptor (Homo sapiens), sequence (P03372 whole entry, looked up): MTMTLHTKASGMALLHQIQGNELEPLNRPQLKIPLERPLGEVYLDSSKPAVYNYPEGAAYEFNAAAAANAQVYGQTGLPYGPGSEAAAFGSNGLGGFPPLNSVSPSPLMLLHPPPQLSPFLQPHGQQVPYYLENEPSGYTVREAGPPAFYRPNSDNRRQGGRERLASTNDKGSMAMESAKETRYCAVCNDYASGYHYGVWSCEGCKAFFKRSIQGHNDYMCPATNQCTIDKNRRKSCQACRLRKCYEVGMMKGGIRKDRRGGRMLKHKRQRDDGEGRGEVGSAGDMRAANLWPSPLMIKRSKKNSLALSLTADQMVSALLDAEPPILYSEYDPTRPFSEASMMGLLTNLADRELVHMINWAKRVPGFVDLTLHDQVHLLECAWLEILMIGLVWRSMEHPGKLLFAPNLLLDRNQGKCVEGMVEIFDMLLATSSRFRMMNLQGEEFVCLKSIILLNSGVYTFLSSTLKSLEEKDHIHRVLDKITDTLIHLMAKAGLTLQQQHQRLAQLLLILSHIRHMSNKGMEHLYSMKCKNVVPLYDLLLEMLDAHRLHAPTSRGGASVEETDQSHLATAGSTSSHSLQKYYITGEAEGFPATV

On to `ClC(Cl)=C(c1ccc(Cl)cc1)c1ccccc1Cl`, for which the Potency entry in assay [1], in assay [2], in assay [3], in assay [4], in assay [5] and in assay [6] was “inactive” each time. Further, the Potency entry in assay [7], in assay [8], in [10] and in [11] was “inactive” throughout. Further, the result in assay [9] and in assay [12] was inactive. The Potency was 30.6 µM (active) in assay [13], 6.33 µM (active) in [14] and 25.2 µM (active) in assay [15].
Turning to `CC(c1ccccc1)(c1ccc(O)cc1)c1ccc(O)cc1`, the Potency in assay [1] is 61.1 µM (active); in [16], 43.6 µM (active); in assay [17], 43.6 µM (active); in assay [18], 38.9 µM (active); in assay [7], 68.6 µM (active); in assay [13] it was 17.2 µM (active). The Potency in assay [14] and in assay [15] was 8.94 µM (active) each time. Further, the Potency entry in assay [2], in [3], in assay [4], in assay [5], in [19] and in assay [6] was “inactive” throughout. Besides, the Potency entry in assay [10] and in assay [11] was “inactive” in each case. For the same compound, the result in assay [9] and in assay [12] was inactive.
Consider `C[C@]12CC[C@@H](O)C[C@@H]1CC[C@@H]1[C@@H]2CC[C@]2(C)C(=O)CC[C@@H]12`, for which the Potency entry in [3], in assay [4], in assay [5], in [17], in assay [18] and in [19] was “inactive” throughout. Besides, the Potency entry in [6], in [7], in [8], in assay [10] and in [11] was “inactive” in each case. The Potency in assay [16] is 24.5 µM (active). Moreover, the result in assay [12] was inactive.
For `Cc1cc(C)c(C(=O)P(=O)(c2ccccc2)c2ccccc2)c(C)c1`, the Potency result in assay [2], in [19] and in assay [11] was “inactive” throughout. In addition, the Potency was 49 µM (active) in assay [16]; 61.1 µM (active) in assay [7]; 54.5 µM (active) in assay [8]; 9.69 µM (active) in [13]; 6.33 µM (active) in assay [14]; 15.9 µM (active) in assay [15]. Further, in [9], the outcome was inactive.
For the compound `O=C(c1ccc(Cl)cc1)c1ccc(Cl)cc1`, the Potency entry in assay [20] is “inactive”.
Regarding `Cc1cc(C(C)(C)c2ccc(O)c(C)c2)ccc1O`, the Potency in assay [1] was 51.9 µM (active); in [16], 23.4 µM (active); in assay [7], 58.2 µM (active); in assay [8] it was 46.2 µM (active); in assay [13], 58.2 µM (active); in assay [14] it was 2.14 µM (active). Further, in [15], the Potency was 5.37 µM (active). Further, the Potency result in assay [2], in [5], in assay [6] and in assay [11] was “inactive” each time. Also, the compound was classed as inactive in assay [12].
On to `CO/C=C(/C(=O)OC)c1ccccc1Oc1cc(Oc2ccccc2C#N)ncn1`, for which the Potency in assay [1] is 20.6 µM (active); in assay [16], 23.3 µM (active); in assay [8] it was 58.1 µM (active); in [10], 21.7 µM (active); in [11], 34.7 µM (active); in assay [13], 0.686 µM (active). Also, the Potency is 2.39 µM (active) in [14] and 7.45 µM (active) in assay [15]. Besides, the Potency result in assay [2], in assay [17], in assay [18] and in [19] was “inactive” each time. In addition, in assay [9], the result was inactive.
Regarding `O=C(c1ccccc1)C(Cl)Cl`, the Potency in assay [1] was 61.1 µM (active); in assay [3], 61.1 µM (active); in assay [4], 54.5 µM (active); in assay [16], 38.9 µM (active); in assay [7], 68.6 µM (active). The Potency entry in assay [2], in [17], in assay [19], in [10], in assay [11] and in assay [14] was “inactive” throughout. In addition, the result in assay [9] and in assay [12] was inactive.
As for `O=C(O)C(c1ccc(Cl)cc1)c1ccc(Cl)cc1`, the Potency result in assay [20] was “inactive”.
Still for that read-out and setting: for `O=[N+]([O-])c1cc(C(F)(F)F)ccc1Cl` the value was “inactive”.
On the same count and under the same terms, for `c1ccncc1` the value was “inactive”.
Consider `Clc1ccccc1-c1ccccc1Cl`, for which the Potency result in assay [1], in assay [2], in [3], in [4], in [5] and in [6] was “inactive” each time. Moreover, the Potency entry in assay [7], in assay [8], in [10], in [11] and in assay [14] was “inactive” throughout.
Consider `CCc1cccc(CC)c1N`, for which the Potency entry in assay [20] was “inactive”.
`CC(CCl)OC(C)CCl` (stereo not drawn): the Potency result in [20] is “inactive”.
As for `C=CC(=O)OCCCC`, the Potency result in assay [20] was “inactive”.
Still for that read-out and setting: then `CC(C)(C)c1cc(C(C)(C)C)c(O)c(C(C)(C)C)c1`, with 15.5 µM (active).
